Results: PubChem BioAssay (NCI)
About 79,000 compounds went through this panel and 15% of them were active in at least one assay; those are over-represented in the sample as a whole. A number with no mark means an inactive call. Calls of active or inactive are those of the source. Rule as the data show it: active = growth inhibition above about 70%; inactive = the rest.

Experiments:
[1] = NCI Yeast Anticancer Drug Screen. Data for the rad50 strain (AID 155);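 also: 0% = growth of vehicle-only cultures of the same strain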; details: S. cerevisiae rad50 strain growth inhibition; at 50.0 µM; active compounds read high
Method in brief: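 Yeast carrying a defined DNA repair defect were exposed to test compounds, and growth was compared with vehicle-treated controls to give percent inhibition.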

[2] = NCI Yeast Anticancer Drug Screen. Data for the mec2-1 strain (AID 157); details: S. cerevisiae mec2-1 strain, at 50.0 µM, active compounds read high
Method in brief: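 Compounds were applied to mec2-1 yeast cells. Their growth was then compared with that of vehicle-treated cultures to give growth inhibition.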

[3] = NCI Yeast Anticancer Drug Screen. Data for the sgs1 mgt1 strain (AID 161);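 also: 0% = growth of cultures given vehicle only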; details: S. cerevisiae sgs1 mgt1 strain, at 50.0 µM, active compounds read high
Method in brief: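 Compounds are added to genetically altered yeast, and growth is compared with cultures given vehicle alone to give percent inhibition.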

[4] = NCI Yeast Anticancer Drug Screen. Data for the cln2 rad14 strain (AID 165);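 also: 0% = growth equal to vehicle treated cultures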; details: S. cerevisiae cln2 rad14 strain, at 50.0 µM, active compounds read high
Method in brief: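 Strain: cln2 rad14 yeast, altered in cell cycle control and DNA damage repair. Read-out: growth inhibition vs vehicle.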

[5] = NCI Yeast Anticancer Drug Screen. Data for the bub3 strain (AID 167); details: S. cerevisiae bub3 mutant strain, at 50.0 µM, active compounds read high
Method in brief: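 Compounds were applied to a genetically altered yeast strain carrying a cell-cycle control defect. Growth inhibition was scored against vehicle-treated controls.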

[6] = NCI Yeast Anticancer Drug Screen. Data for the mlh1 rad18 strain (AID 175); details: S. cerevisiae mlh1 rad18 strain growth inhibition; at 50.0 µM; active compounds read high
Method in brief: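 A repair-deficient yeast strain is exposed to test compound, and growth is scored relative to vehicle-treated controls.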

SMILES | growth inhibition [1] [%] | growth inhibition [2] [%] | growth inhibition [3] [%] | growth inhibition [4] [%] | growth inhibition [5] [%] | growth inhibition [6]
Cc1nnc(CC#N)n1NC(=O)CC#N | 3.95 | -3.15 | -2.7 | -18 | 8.65 | 9.95%
CCOc1ccccc1C(=O)OCCCc1ccccc1 | -1 | 9.15 | 7.1 | -2.25 | 25.2 | 15.4%
CN1C2=C(CC3=C1CC(C)(C)CC3=O)C(=O)CC(C)(C)C2 | -18.6 | -12.9 | -20.1 | -4.25 | -27.6 | -34.7%
OC(COc1ccccc1)COc1ccccc1 | 1.35 | 2.45 | 16.4 | -18.7 | 8.1 | 3.1%
COC(=O)C1=Cc2cc(OC)c(OC)cc2[C@H](c2ccc(OC)c(OC)c2)C1C(=O)OC (stereo partly specified) | -6.8 | -11.7 | -31.4 | 0.95 | 18.2 | 1.45%
CCOC(CN(C)C)OCC | 8.6 | 6.95 | 4.1 | -18.2 | -5.8 | 5.7%
CC(=O)Nc1ccc(S(=O)(=O)N/N=C/c2ccco2)cc1 | 23.1 | 1.2 | 5.7 | -30.6 | 4.1 | 33.6%
O=[N+]([O-])c1ccc(N=CNc2ccc([N+](=O)[O-])cc2)cc1 | -15.9 | -13.1 | -1.5 | -12 | 17.1 | -6.65%
c1ccc(SC2(Sc3ccccc3)CCCC2)cc1 | -9.15 | -22.1 | -12.2 | -0.5 | -24.6 | -17.4%
O=C(Nc1cc(S(=O)(=O)O)cc2cc(S(=O)(=O)O)c(N=Nc3cc(Nc4nc(Cl)nc(Nc5ccc(S(=O)(=O)O)cc5)n4)ccc3S(=O)(=O)O)c(O)c12)c1ccccc1 | 17.9 | -10.1 | 10.8 | 3.5 | 0.05 | 25.2%
COc1cc2c3c4c1OCc1c5c(cc(c1-4)CC3[N+](C)(C)CC2)OCO5 (stereo unspecified) | 4.35 | 6.3 | 8.7 | 21.1 | 11.1 | -52.1%
CCOc1ccc(/C=C/c2ccc(OCC)cc2)cc1 | -4.65 | -16.4 | -8.9 | -1.5 | 8.55 | -24.3%
CCCCCCOC(=O)C(C)(O)C(Cl)c1ccccc1 (stereo unspecified) | 3.95 | -0.45 | -5.4 | 3.9 | 9.3 | -10.2%
CC(Oc1ccc(OCC2CCCCC2)cc1)C(=O)OCC(=O)c1ccc(-c2ccccc2)cc1 (stereo unspecified) | -9.75 | -7.4 | -19.1 | -3.15 | -7.7 | -11.3%
CNC(=O)OCc1nc(SC(C)C)n(C)c1COC(=O)NC | -16 | -10.3 | -27.9 | 4.3 | -18.7 | -28.1%
CCCN(CCCC(NC(C)=O)C(=O)NCc1ccccc1)C(=O)N(C)N=O (stereo unspecified) | -21.1 | -24.8 | -4.25 | 19.9 | -14.8 | -11.9%
O=C(NCc1ccccc1)Nc1cccc2c(NC(=O)NCc3ccccc3)cccc12 | -32.3 | -31.2 | -26.9 | -8.15 | -27.5 | -7.95%
Nc1ncnc2c1[nH]c(=S)n2C1OC(CO)C(O)C1O (stereo unspecified) | 14.4 | 6.3 | 3.1 | -12.1 | 4 | 0.15%
CCCCCCCC[N+](C)([O-])CCCCCC[N+](C)([O-])CCCCCCCC (stereo unspecified) | 63.6 | 25.2 | 69.8 | 66.8 | 5.85 | 76.2% (active)
CN1CC2=C(NC(=S)NC2c2ccccc2Cl)/C(=C/c2ccccc2Cl)C1 (stereo unspecified) | 14.7 | 13.2 | 37.6 | 10.6 | 61.8 | -5.15%
CC(C)OC(=O)Nc1cccc(C(=O)O)c1 | -6.55 | -6.55 | -2.8 | -14.5 | -16.4 | -0.85%

SMILES | growth inhibition [1] [%] | growth inhibition [2] [%] | growth inhibition [3] [%] | growth inhibition [4] [%] | growth inhibition [5] [%] | growth inhibition [6]
O=C(NCCNCCO)N/N=C/c1ccccc1 | -0.2 | -34.4 | -15.9 | -7.75 | -39 | -0.65%
CN(C)C(=O)Sc1ccc([N+](=O)[O-])cc1 | 4.75 | -12.8 | -14.6 | -45.5 | 4.6 | -19.8%
c1ccc(-c2nc3c(N4CCOCC4)ncnc3o2)cc1 | -3.25 | -4.65 | 7.95 | -2.55 | -4.8 | 2.75%
Oc1cc2c(cc1O)-c1[nH]ncc1CC2 | 24.5 | 0.25 | 3.35 | -17.4 | 4.55 | -4.55%
NNC(=S)N/N=C(/C(=O)Nc1cc(Cl)ccc1Cl)C1C(=O)Nc2ccccc2S1=O (stereo unspecified) | -21.8 | -32.6 | -5.1 | -28.6 | -6.6 | -0.35%
CCCCCN(C(=O)c1ccccc1C(=O)N(CCCCC)c1ccccc1)c1ccccc1 | 15.3 | 7.85 | 15.8 | 30.6 | 3.4 | 42%
OCCn1c2ccccc2c2ccccc21 | 20.2 | -2.65 | 18.6 | -17.2 | 14 | -0.7%
Cc1[nH]c(=O)[nH]c(=O)c1CCS | -12.2 | 1.2 | 5.3 | 37.5 | -20 | -13.2%
CN1CC=C(C#CC(C)(C)O)CC1 | -13 | -17.4 | -0.65 | 4.7 | -5.9 | -25.3%
O=S1c2ccccc2N=C(c2ccc3ccccc3c2)CC1c1ccccc1F (stereo unspecified) | -1.1 | -2.95 | 12.3 | 4.45 | 2.45 | 6.8%
Cc1ccccc1NC(=O)CSc1nnc(-c2ccc(N=Cc3ccc(Cl)cc3)cc2)o1 | -13.6 | -30.9 | 1.9 | -4.75 | -30 | -17.8%
CCCCCCCCCCCCCCCCCCOCCOCCOCCOCCO | -21.7 | -10.3 | -23.5 | -43.5 | -3.25 | -19.5%
O=C(N/N=C/c1ccccc1[O-])c1ccccc1O.O=C(N/N=C/c1ccccc1[O-])c1ccccc1O.[Fe+2] | 6.45 | -10.1 | -1.5 | 19.3 | -19.6 | 9.5%
COc1ccc(/C(N)=N/OCc2ccc(C#N)cc2)cc1 | -13.5 | -21.4 | -3.2 | 10.3 | 20.7 | -25.8%
COc1ccc(/C(Cl)=C/c2cc(OC)ccc2OC)cc1 | -5.1 | -10.7 | -26.9 | -0.25 | -30.2 | -9.05%
O=C(COc1ccc(Cl)c(Cl)c1)NCc1cccc(Cl)c1 | 6.1 | -8.65 | -1.7 | -2.85 | 36.4 | 30.9%
NCC(=O)NCC(=O)NCC(=O)NCC(=O)NCC(=O)NCC(=O)O | 26.1 | 16.4 | 0.4 | -38.6 | -3.5 | -3.65%
O=C(O)c1c(Cl)ccc(F)c1Cl | 9.45 | 1.2 | 4.5 | -11.9 | 11.3 | 8.35%
O=C1NC(=S)N(c2ccccc2)C1=O | -19.4 | -7.65 | -24.2 | -30.2 | -2.5 | -11.8%
COc1ccc(C(O)C(NCc2ccccc2)c2ccccc2)cc1 (stereo unspecified) | 7.75 | -7.3 | 13.2 | 11.8 | 2.55 | 23.9%
